IL-1B inflam inh: inhibitors of inflammasome signaling (IL-1 beta secretion); THP-1 LPS/ATP IL-1B secretion, AlphaLISA, 16 h; active compounds read low; activity change, % at 57.5 µM; 360,000 tested, 4.7% active; in the data active = activity change below about -50%; inconclusive = mostly about -30% to -49%
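THP-1 cells pretreated 1 hr with compounds (up to 57.5 uM final), then stimulated with LPS (250 ng/mL final) plus ATP (1.25 mM final); secreted IL-1B measured by AlphaLISA after 16 hr, decreased signal indicating inhibition.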
DT40 TDP1 no CPT: qHTS for Inhibitors of human tyrosyl-DNA phosphodiesterase 1 (TDP1): qHTS in cells in absence of CPT; Potency, µM (series often up to 46.2 µM), actives largely listed as inhibitors; 420,000 tested, 15% active; DT40 Tdp1-/- hTDP1 cells, no CPT, ATP luminescence, 48 h; note: nearly all actives have a fitted effect of over 55% in size
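Readout: luminescence from CellTiter-Glo after 30 min in the dark at RT. Cells: DT40 Tdp1-/- with stable hTDP1, 400/well. Exposure: compounds alone, ≥48 hr, 37 °C.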
HT1080 IDH1KD tx: toxicity to HT-1080 IDH1 knockdown cells (counter line); Potency, µM (highest dose often 46.1 µM), actives largely listed as cytotoxic; 360,000 tested, 2% active; HT-1080 IDH1 knockdown viability, ATP luminescence, 48 h
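In this qHTS, HT-1080 cells depleted of IDH1 are exposed for 48 h at 37 °C to compound titrations. Toxicity is scored from CellTiter-Glo luminescence, with DMSO as full viability and medium alone as none.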
HT1080-NT tox: kills 2HG-producing HT-1080-NT fibrosarcoma cells. HT-1080-NT fibrosarcoma viability, CellTiter-Glo ATP luminescence, 48 h. Potency, µM (titrated, usually from 46.1 µM), hits mostly cytotoxic. 360,000 tested, 1.6% active. AID 686970;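 note: NT is the 2HG producing partner of a matched IDH1 knockdown line; nearly all actives have a fitted effect of over 55% in size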
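750 cells/well, RPMI + 5% FBS; 2 h settle, compound pin-transfer, 48 h at 37 degrees C. CellTiter-Glo 10 min RT, luminescence. Normalized to DMSO and media-only wells.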
DT40 TDP1 CPT: growth inhibition of DT40 Tdp1-/-;hTDP1 cells with camptothecin (screen for TDP1 inhibitors); chicken DT40 Tdp1-/-;hTDP1 cells + 20 nM CPT, ATP luminescence, 48 h; Potency, µM (top dose mostly 46.2 µM), most hits filed as inhibitors; 420,000 tested, 12% active; AID 686979; note: nearly all actives have a fitted effect of over 55% in size
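Cell growth measured by CellTiter-Glo luminescence after a minimum 48 h, 37 C compound exposure with 20 nM CPT in Tdp1-knockout DT40 cells stably expressing hTDP1, seeded 400/well; qHTS titration format.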
A number is an active result; – = inactive; ? = inconclusive; · = no result shown. Sampled rows, rich in hits. Any-hit rate of the full collection: about 19%. Unless noted, calls come from the whole dose curve; as a rule, active = well fitted curve in the direction sought with a large enough effect; inconclusive = small, poorly fitted or top-dose-only effect, or another doubt; inactive = no such curve, though single readings can be large; an effect the other way counts as inactive or inconclusive.

SMILES	IL-1B inflam inh	DT40 TDP1 no CPT	HT1080 IDH1KD tx	HT1080-NT tox	DT40 TDP1 CPT
CC(C)N1CCN(C(=O)c2ccc(OC3CCN(CCc4ccccc4)CC3)cc2)CC1	–	23.1µM	–	–	?
CC(C)C(NS(=O)(=O)c1ccc2c(c1)oc(=O)n2C)C(=O)NCCc1ccc(Cl)cc1 (configuration not stated)	·	–	·	·	–
CC1CCc2sc(C(=O)Nc3ccc(N4CCOCC4)cc3)cc2C1 (configuration not stated)	?	–	?	–	?
COc1ccc(C)cc1NS(=O)(=O)c1ccc(-c2cnc(C3CC3)o2)cc1	–	0.065µM	0.0073µM	?	0.065µM
O=C(O)c1cc(-n2[nH]c(=O)c3ccccc3c2=O)ccc1Cl	–	–	–	–	–
COC(=O)N(C)C[C@@H]1OCc2cn(nn2)CCCC(=O)N([C@@H](C)CO)C[C@H]1C	–	–	–	–	–
CN(c1ccc(C(=O)Nc2cccc([N+](=O)[O-])c2)cc1)S(C)(=O)=O	–	?	–	–	?
O=C(CC(NC(=O)c1ccccc1)c1ccccc1)OCc1nc(-c2cccc(Cl)c2)no1 (configuration not stated)	·	–	·	·	–
CCCCNC(=O)CCC(=O)NNc1nc2ccccc2c2nc(-c3ccccc3)nn12	–	23.1µM	–	–	?
CCN(CC)S(=O)(=O)c1ccc(/C=C/C(=O)Nc2cccc(F)c2)cc1	–	20.6µM	–	–	20.6µM
CCOc1ccc2c(c1)C(=O)c1cc(OCC(=O)O)ccc1-2	–	–	–	–	?
O=c1c2ccccc2nc(/C=C/c2ccc(O)cc2)n1CCc1ccccc1	–	8.2µM	?	?	7.3µM
Nc1nc(SCc2ccc(F)cc2)ns1	–	–	–	–	–
CC(C)C(=O)N1CCN(c2ccccc2NC(=O)c2ccc3c(c2)OCCO3)CC1	–	–	–	–	–
Cc1ccccc1C1C(C#N)=C2N=C(N)c3c(sc4c3CCCCC4)N2C2=C1C(=O)CC(C)(C)C2 (configuration not stated)	–	?	–	–	18µM
CN1CCN(C2CN(Cc3cn(Cc4ccc(F)cc4)nn3)S(=O)(=O)C2)CC1 (configuration not stated)	-65	–	–	–	–
CCOc1cccc2sc(=NC(=O)c3ccco3)n(CC(=O)OC)c12	–	15µM	–	–	?
O=C(NCC(c1ccco1)N1CCc2ccccc21)c1ccccc1Cl (configuration not stated)	–	?	–	–	?
COc1ccc(C2Nc3ccccc3C(=O)N2c2ccc(Cl)cc2)cc1COc1ccc(NC(C)=O)cc1 (configuration not stated)	·	14.1µM	·	·	?
O=C(Nc1cc(C(F)(F)F)ccc1-n1cncn1)c1ccc([N+](=O)[O-])o1	-94.4	20.6µM	–	–	10.3µM
Cc1[nH]c2ccccc2c1C(=O)C(=O)NCc1ccncc1	–	–	–	–	–
O=C(Nc1ccccc1)Nc1cc(OCC(F)(F)F)cc(OCC(F)(F)F)c1	-103.3	2.91µM	7.31µM	6.51µM	4.11µM
O=[N+]([O-])c1ccc2c(c1)C(N1CCN(CCO)CC1)Cc1ccc(F)cc1S2 (configuration not stated)	–	?	16.4µM	16.4µM	?
Cc1ccc(OCc2ccc(-c3nc(C#N)c(N4CCC(C)CC4)o3)o2)cc1	·	21µM	·	·	?
Cc1ccc2c(c1)C1(C(=O)N2)N2CCCC2C(C(=O)c2ccc3ccccc3c2)C12C(=O)Nc1ccccc12 (configuration not stated)	-86	?	?	?	16µM
SMILES	IL-1B inflam inh	DT40 TDP1 no CPT	HT1080 IDH1KD tx	HT1080-NT tox	DT40 TDP1 CPT
Cc1cnc(C)c(Nc2nc(C(N)Cc3ccc(Cl)cc3)cs2)n1 (configuration not stated)	–	18µM	23µM	18µM	8.2µM
CC(=O)NC(CC(C)C)C(=O)NC(Cc1ccccc1)C(=O)CCl (configuration not stated)	-98	2.6µM	?	–	2.3µM
CC(O)(c1ccc(Cl)cc1)C(c1ccccc1)c1ccccn1 (configuration not stated)	–	–	–	–	–
Cc1cccc(CN2CCN(C3CN(Cc4cn(Cc5cccc(C(F)(F)F)c5)nn4)S(=O)(=O)C3)CC2)c1 (configuration not stated)	–	21µM	–	–	?
COc1cccc(-c2nn3c(-c4ccco4)nnc3s2)c1	–	?	–	–	–
COC(=O)c1ccccc1-n1cc2c(c1-c1cccc(C)c1)c(=O)n(C)c(=O)n2C	·	7.31µM	·	·	10.3µM
Cc1ccccc1S(=O)(=O)Nc1ncc(C(F)(F)F)cc1Cl	–	–	–	–	–
O=C(Nc1c(F)cccc1F)C1CCN(C(=O)c2cccs2)CC1	–	–	–	–	–
COc1ccc(N2C(=O)c3ccccc3NC(=O)C2C(=O)Nc2ccc3c(c2)OCCO3)cc1 (configuration not stated)	–	–	–	–	?
O=S1(=O)CC(N2CC=CC2)CN1Cc1ccc(F)cc1 (configuration not stated)	–	–	–	–	?
COc1cc(C(=O)OCC(=O)NCC2CCCCC2)ccc1OCC(C)C	–	?	–	–	?
CCN(CC)C(=O)[C@H]1C[C@H](CC(=O)NCCN2CCOCC2)C(=O)N2CCc3c([nH]c4cc(-c5ccco5)ccc34)[C@]12C	–	?	–	–	21µM
COc1cc(NC(=O)CSCC(=O)N(C)C2CCCCC2)cc(OC)c1	–	–	–	–	–
CCOc1cc(N2CCOCC2)c(OCC)cc1NC(=O)COC(=O)CCc1c[nH]c2ccccc12	–	?	–	–	–
O=C(CSc1ncc(-c2ccccc2)[nH]1)Nc1cccc(Br)c1	·	?	·	·	23.1µM
Cc1c(C(=O)N2CCOCC2)sc(NC(=O)CCl)c1C#N	–	11.6µM	11.6µM	13µM	13µM
Cc1ccc(N(C)S(=O)(=O)c2c(C)noc2/C=C/N(C)C)cc1	–	?	–	–	18µM
Nc1ncnc2c1ncn2[C@H]1CC[C@@H](CO)O1	–	2.9µM	–	?	1.6µM
COc1ccccc1S(=O)(=O)N(C)C[C@@H]1OCc2cnnn2CCCC(=O)N([C@H](C)CO)C[C@H]1C	–	–	–	–	–
CCCCCCSc1nsc(NC(=O)CC(C)C)n1	–	?	14.6µM	?	–
COC(=O)c1cc(NC(=O)Nc2cccc(Cl)c2)ccc1Cl	-96.9	18.4µM	?	12.6µM	16.4µM
COc1ccccc1N(C)S(=O)(=O)c1ccc(C(=O)Nc2ccc(C)cc2C)cc1	–	23µM	–	–	?

Screening results as filed in PubChem BioAssay.
